A selection: hits, their analogues and other compounds. The true share with any hit is near 13%.
USP30 block: human USP30 deubiquitinase inhibition. purified USP30, Ub-rhodamine cleavage fluorescence. inhibition, % at 25 µM. 47,000 tested, 5.3% active. AID 1645860
USP8 block: human USP8 deubiquitinase inhibition. P40818. purified USP8, Ub-rhodamine cleavage fluorescence, 30 min. inhibition, % at 20 µM. 47,000 tested, 4.2% active. AID 1645853
USP17 inh: blocks human USP17 ubiquitin-rhodamine cleavage; A8MUK1; purified USP17, Ub-rhodamine cleavage fluorescence, 3 h; inhibition, % at 50 µM; 47,000 tested, 6.5% active; AID 1645855
USP10 inh: inhibitors of human USP10 deubiquitinase. Q14694. purified USP10, Ub-rhodamine fluorescence, 60 min. inhibition, % at 20 µM. 47,000 tested, 1.1% active
USP28 inh: inhibitors of human USP28 deubiquitinase; purified USP28, Ub-rhodamine cleavage fluorescence, 30 min; inhibition, % at 25 µM; 47,000 tested, 3% active; AID 1645857
Target sequence (Q96RU2 whole entry, looked up): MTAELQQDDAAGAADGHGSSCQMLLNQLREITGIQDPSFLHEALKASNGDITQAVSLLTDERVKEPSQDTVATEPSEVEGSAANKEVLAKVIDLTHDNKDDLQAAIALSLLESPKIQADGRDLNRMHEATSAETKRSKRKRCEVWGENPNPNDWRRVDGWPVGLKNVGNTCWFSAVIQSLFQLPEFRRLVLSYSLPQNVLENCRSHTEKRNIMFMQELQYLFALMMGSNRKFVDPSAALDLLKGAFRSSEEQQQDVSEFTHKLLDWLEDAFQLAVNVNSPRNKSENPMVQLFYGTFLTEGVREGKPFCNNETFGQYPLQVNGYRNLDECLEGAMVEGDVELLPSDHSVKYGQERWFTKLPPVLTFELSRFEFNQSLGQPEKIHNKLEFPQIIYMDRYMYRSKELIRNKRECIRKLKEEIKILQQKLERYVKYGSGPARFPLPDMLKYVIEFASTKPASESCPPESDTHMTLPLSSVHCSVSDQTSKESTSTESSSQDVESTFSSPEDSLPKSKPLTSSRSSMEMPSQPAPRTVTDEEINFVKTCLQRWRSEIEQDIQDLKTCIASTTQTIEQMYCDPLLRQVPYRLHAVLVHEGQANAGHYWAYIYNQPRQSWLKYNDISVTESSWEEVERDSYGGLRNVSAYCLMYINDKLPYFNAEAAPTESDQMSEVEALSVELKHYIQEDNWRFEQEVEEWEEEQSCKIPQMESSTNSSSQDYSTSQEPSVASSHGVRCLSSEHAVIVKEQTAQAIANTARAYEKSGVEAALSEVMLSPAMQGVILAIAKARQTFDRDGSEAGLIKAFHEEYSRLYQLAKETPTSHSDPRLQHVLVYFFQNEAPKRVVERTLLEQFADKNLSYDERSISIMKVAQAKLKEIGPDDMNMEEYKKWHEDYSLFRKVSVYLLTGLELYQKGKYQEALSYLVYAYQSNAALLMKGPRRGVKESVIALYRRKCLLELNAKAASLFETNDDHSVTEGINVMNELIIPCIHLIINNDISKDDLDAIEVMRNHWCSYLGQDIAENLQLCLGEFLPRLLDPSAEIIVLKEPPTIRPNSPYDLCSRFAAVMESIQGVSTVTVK
Numbers without * were called inactive; i = inactive; . = no result shown. No stated cut-off is given here; in the data, active means inhibition above about 30%; inactive means the rest.

SMILES	USP30 block	USP8 block	USP17 inh	USP10 inh	USP28 inh
COc1cccc(-c2nc(-c3nnn(-c4ccccc4)c3-c3ccncc3)no2)c1	29.0	21.7	19.9	8.2	-0.1
CNc1nc2c(c(=O)n1C)CN(C(=O)Nc1ccc(Cl)cc1)CC2	4.1	6.0	-3.4	0.1	-0.9
COc1ccc(CSc2nnc(CNC(=O)c3ccccc3C)n2C(C)C)cc1	.	2.8	-21.6	0.3	.
COc1ccc(Cn2nnc(C(=O)N3CCCCC3)c2-n2cccc2)cc1	-60.8	7.9	30.3*	-6.2	-5.0
CCn1cc(CN2C[C@@H](O)[C@H](NC(=O)c3cscn3)C2)c(C)n1	13.9	0.5	9.3	1.9	9.6
COc1ccc(C(=O)Nc2ccc(C)c(N3CCCC3=O)c2)cc1	-9.5	-6.0	-24.4	-1.2	-8.1
Cc1ccc2nc(-c3cccc(NC(=O)C(C)C)c3)[nH]c2c1	20.7	64.9*	49.2*	1.4	26.3
COc1cc(CNc2nn[nH]n2)ccc1OCc1ccc(Cl)cc1	9.3	-1.5	7.8	7.9	5.2
CC(=O)CSc1nc2sc3c(c2c(=O)n1-c1ccccc1)CCCC3	30.1*	10.2	16.4	23.7	6.9
COc1cc(C2=NO[C@]3(C(=O)Nc4ccccc43)[C@H]2C(=O)c2ccccc2)ccc1OCC#N	-6.1	-0.4	20.1	8.1	6.1
Cc1ccc(C)c(CNC(=O)c2cnc(-c3ccccc3)nc2-c2ccncc2)c1	-307.8	0.0	-28.5	-7.4	-78.9
COc1ccc(NC(=O)CSc2nccn2C2CCCCC2)cc1	14.6	-7.3	-5.7	0.2	-7.3
COc1ccc(C(=O)N(c2ccc(F)cc2)c2nc3ccccc3s2)cc1OC	48.4*	-39.3	4.4	0.0	3.9
Cc1ccn2cc(C(=O)N3CCCC(c4cc(-c5ccccc5)cc(C)n4)C3)nc2c1 (stereo unspecified)	-10.1	-12.5	-3.5	3.3	20.2
CC(=O)Nc1ccc(S(=O)(=O)Nc2ccc(Nc3ccc(-n4cccn4)nn3)cc2)cc1	50.2*	-217.5	36.3*	1.9	-0.1
COCCN1[C@H]2CCN(Cc3cccc(C)c3)CC[C@@H]2Oc2ccccc2S1(=O)=O	5.2	-85.3	-16.3	2.1	-6.8
Cc1nc2c(c(-c3ccc(O)cc3)n1)CCNCC2	-10.5	45.7*	12.6	-6.6	-1.3
COc1ccc(-c2nc(-c3nnn(-c4ccc(C)cc4)c3C)no2)cc1OC	21.7	15.5	17.0	-2.6	14.7
O=C(/C=C/c1ccccc1)N(Cc1ccc2c(c1)OCO2)C1CCCC1	23.6	6.4	17.0	12.3	8.7
NS(=O)(=O)c1ccc(Cl)c(C(=O)OCc2csc(Nc3ccccc3)n2)c1	5.7	16.2	10.0	-1.6	70.8*
Cc1ccccc1-c1cc(C(=O)NCCN2CCOCC2)c2cccc(Cl)c2n1	-29.1	-87.2	-19.2	-2.2	-19.5
COc1ccc(C)cc1NC(=O)Nc1nnc(CC(=O)NCc2ccccc2)s1	11.0	37.6*	18.5	18.9	-0.9
Nc1ncnc2c([C@@H]3O[C@H](CO)C(O)C3O)[nH]nc12 (stereo partly specified)	5.5	2.2	0.0	-1.5	-3.8
FC(F)(F)Oc1ccc(-c2cnc(NCc3ccc(Cl)cc3)nc2)cc1	34.2*	28.3	24.6	7.1	19.6
COc1ccc(OC)c(-n2nnc(-c3nc(-c4ccccc4C)no3)c2C)c1	.	0.0	31.5*	9.6	.
SMILES	USP30 block	USP8 block	USP17 inh	USP10 inh	USP28 inh
Cc1ccc(-c2ncc(C(=O)Nc3ccc(Cl)cc3)c(-c3ccncc3)n2)cc1	i	28.1	-103.9	-4.0	-129.7
O=C(c1cc2c(s1)-c1ccccc1S(=O)(=O)C2)N1CCN(c2ccccc2F)CC1	26.1	14.3	11.0	9.3	25.2
Cc1noc(C2CN(Cc3cccc(C#N)c3)Cc3ccnn3C2)n1 (stereo unspecified)	1.0	-53.3	-2.0	-0.3	-3.3
COCCCNC(=O)c1cc2c(=O)n3cccc(C)c3nc2n1Cc1ccccc1	10.7	8.4	-6.2	-0.6	-20.3
CC(C)Cn1c(=O)c2nscc2n(CC(=O)NCc2ccccc2)c1=O	-41.9	39.0*	9.0	-6.6	-4.0
O=C(NCc1ccc(-c2nc3cnccc3o2)cc1)c1cc2ccccc2o1	-14.4	-16.5	80.5*	-4.0	0.0
Cc1cc(C(=O)O)ccc1NS(=O)(=O)c1ccc2c(c1)CCC2	1.0	0.0	9.6	1.3	7.5
O=c1c(NCCN2CCCC2)nc2ccncc2n1Cc1ccccc1	.	-6.6	66.1*	-4.9	.
O=S1(=O)CCN(Cc2ccccc2)c2c(F)nc(N3CCCCC3)c(F)c21	-21.6	87.5*	53.5*	-0.8	-9.2

Assay outcomes as filed in PubChem.
